# Shown are actives, neighbours in structure and some others; about 11% of the full set was active somewhere.
# PLK1 PBD block = PLK1 (human) polo-box domain binding inhibition; P53350; Plk1 PBD binding of FITC phosphopeptide, fluorescence polarization; Potency, µM, for inactives: max response, negative = inhibition, actives largely listed as inhibitors; 360,000 compounds, 2.8% hits; AID 720504; also: series mostly up to about 57 µM; % is scaled to controls: 0 for no effect and ±100 for the full control effect; nearly all actives have a fitted effect of over 65% in size
# VDR inhibitor = blocks the human vitamin D receptor; P11473; 400,000 compounds, 0.93% hits; Potency, µM, for inactives: max response, negative = inhibition, actives largely listed as inhibitors; VDR-SRC2-3 peptide fluorescence polarization, 2 h; also: % is scaled to controls: 0 for no effect and ±100 for the full control effect
#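 Two reagent solutions held at 4 deg C in the dark were dispensed, compounds pinned at 23 nl, and the mixture incubated 2 h at room temperature. Read-out: fluorescence polarization of VDR–SRC2-3 peptide binding.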
# G9a inh = G9a (human) methyltransferase inhibition. G9a H3K9 monomethylation, AlphaScreen, 2 h. Potency, µM (series often up to 102 µM), for inactives: top-dose activity, negative = inhibition, hits mostly inhibitors. 350,000 compounds, 8.8% hits; also: % is scaled to controls: 0 for no effect and ±100 for the full control effect; nearly all actives have a fitted effect of over 75% in size
#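 G9a (20 nM) preincubated 15 min RT with compounds, then 500 nM biotinylated H3K9 peptide and 20 uM SAM added; 2 h RT reaction. Monomethyl-H3K9 product detected by AlphaScreen with anti-H3K9me1 antibody, streptavidin donor and anti-rabbit IgG acceptor beads.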
# HP1b chromo inh = HP1-beta chromodomain-methylated histone interaction inhibition; Potency, µM (doses to about 114 µM), without a hit: top-dose activity change, negative = inhibition, hits mostly inhibitors; 390,000 compounds, 0.56% hits; AlphaScreen HP1-beta / biotin-H3K9me3 peptide binding; AID 540317; P83916; also: nearly all actives have a fitted effect of over 70% in size
#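 HP1-beta protein (50 nM final) preincubated 30 min at room temperature with biotinylated H3(1-18)K9me3 peptide (50 nM) in PBS pH 7.4, 0.01% Tween-20, then compound added for 30 min. AlphaScreen streptavidin donor/nickel chelate acceptor beads (10 ug/mL final), 30 min dark, luminescence read.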
# BAZ2B block = blocks human BAZ2B; Q9UIF8; AlphaScreen BAZ2B-H3K14Ac peptide displacement; Potency, µM (top dose mostly 114 µM), for inactives: top-dose activity change, negative = inhibition, usual class: inhibitors; 360,000 compounds, 4.4% hits; also: % is scaled to controls: 0 for no effect and ±100 for the full control effect; nearly all actives have a fitted effect of over 60% in size
#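 BAZ2B (50 nM) with biotin-H3(5-23)K14Ac peptide (50 nM) in PBS pH 7.4, 0.01% Tween-20, preformed 30 min, then compound 30 min at room temperature; top concentration 110uM. AlphaScreen streptavidin donor/nickel chelate acceptor beads (10 ug/mL final), 20 min dark, signal read.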
# JMJD2A Tudor = JMJD2A Tudor domain (human) inhibition. 390,000 compounds, 4.4% hits. O75164. AID 504339. Potency, µM (series often up to 114 µM), without a hit: at the highest dose activity change, negative = inhibition, actives largely listed as inhibitors. AlphaScreen JMJD2A-Tudor / H3K4me3 peptide binding; also: % is scaled to controls: 0 for no effect and ±100 for the full control effect; nearly all actives have a fitted effect of over 50% in size
# Target sequence (O75164 whole entry, looked up, the tested form may be a part): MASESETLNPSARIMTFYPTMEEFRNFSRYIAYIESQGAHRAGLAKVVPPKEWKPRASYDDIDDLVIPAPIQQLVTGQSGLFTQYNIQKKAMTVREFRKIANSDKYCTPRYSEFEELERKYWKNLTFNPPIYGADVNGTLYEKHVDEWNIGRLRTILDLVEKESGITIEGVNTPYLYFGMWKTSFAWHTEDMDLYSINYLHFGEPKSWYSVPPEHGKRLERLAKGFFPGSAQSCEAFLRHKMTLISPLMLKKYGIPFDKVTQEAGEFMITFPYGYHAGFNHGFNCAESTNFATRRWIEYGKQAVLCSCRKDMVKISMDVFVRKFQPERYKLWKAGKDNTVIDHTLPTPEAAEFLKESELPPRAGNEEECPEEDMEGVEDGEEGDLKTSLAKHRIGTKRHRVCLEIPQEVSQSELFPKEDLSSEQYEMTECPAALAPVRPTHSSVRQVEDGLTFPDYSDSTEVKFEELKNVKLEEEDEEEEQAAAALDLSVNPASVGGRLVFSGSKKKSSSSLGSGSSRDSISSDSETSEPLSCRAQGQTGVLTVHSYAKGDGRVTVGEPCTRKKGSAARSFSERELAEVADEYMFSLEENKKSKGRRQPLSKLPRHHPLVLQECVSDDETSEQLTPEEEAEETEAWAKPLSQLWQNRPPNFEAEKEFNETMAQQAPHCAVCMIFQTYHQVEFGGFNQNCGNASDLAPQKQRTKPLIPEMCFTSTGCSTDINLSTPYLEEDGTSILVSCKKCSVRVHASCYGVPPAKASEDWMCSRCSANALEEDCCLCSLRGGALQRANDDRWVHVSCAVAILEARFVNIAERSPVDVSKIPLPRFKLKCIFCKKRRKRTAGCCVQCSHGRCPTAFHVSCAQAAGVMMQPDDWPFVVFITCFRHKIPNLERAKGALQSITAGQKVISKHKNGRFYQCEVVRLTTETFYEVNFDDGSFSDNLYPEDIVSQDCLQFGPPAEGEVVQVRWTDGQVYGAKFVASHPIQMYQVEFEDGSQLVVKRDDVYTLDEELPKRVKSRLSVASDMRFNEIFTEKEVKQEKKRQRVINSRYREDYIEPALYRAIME
# Starred values were filed as active, the others as inactive; u = inconclusive; x = no result shown; [ ] = dose if it differs, or a comment. Calls follow the shape of the dose curve; as a rule, active = well fitted curve in the direction sought with a large enough effect; inconclusive = small, poorly fitted or top-dose-only effect, or another doubt; inactive = no such curve, though single readings can be large; an effect the other way counts as inactive or inconclusive. Potency is read from the fitted curve at half-maximal effect.
SMILES,PLK1 PBD block,VDR inhibitor,G9a inh,HP1b chromo inh,BAZ2B block,JMJD2A Tudor
O=C(Nc1ccc(S(=O)(=O)Nc2cnc3ccccc3n2)cc1)c1ccc(Br)o1,-7.6%,15.1%,44.7µM*,15.8%,-0.4%,-17.9%
O=C(O)c1cc(N2N=C(C(F)(F)F)/C(=C/C=C/c3ccco3)C2=O)ccc1Cl,0.532µM*,u,2.51µM*,1.58µM*,12.6µM*,1µM*
CCC1CCCCN1CCCNC(=O)CC1Oc2ccc(C)cc2NC1=O (stereo not given),-20.9%,-4.0%,31.6µM*,57.1%,2.4%,-9.9%
Cc1ccc(S(=O)(=O)N/N=C/c2ccc(O)cc2O)cc1[N+](=O)[O-],u,1.4%,44.7µM*,-3.3%,2.1%,-26.9%
O=C(Nc1ccc(F)cc1)Nc1nnc(Cc2ccccc2F)s1,16.8µM*,70.8µM*,18.8%[59 µM],-3.0%,-21.3%,u
Cc1nc2cccnc2n1-c1cccc(C(=O)NCCN(C)C)c1,x,-1.0%,-3.5%[59 µM],18.7%,0.9%,16.6%
CSc1ccc(/C=N/NC(=O)CN2CCN(Cc3ccccc3Cl)CC2)cc1,-2.0%,-5.7%,6.0%,12.6%,12.0%,1.6%
COc1ccccc1/C=C1/SC(=S)N(CCC(=O)Nc2cccnc2)C1=O,18.5%,7.3%,23.8%,24.3%,-1.7%,u
CN(CC(=O)Nc1c(Cl)cccc1Cl)C(=O)Cc1ccc2c(c1)CCC2,15µM*,u,3.55µM*,u,5.5%,-5.5%
C=CCn1c(C(CCCC)CC(O)COCC(C)C)n[nH]c1=S (stereo not given),-15.0%,-20.3%,31.6µM*,47.6%,-23.7%,39.8µM*
Cc1ccc(C(=O)C2=C(O)C(=O)N(Cc3cccnc3)C2c2cccc([N+](=O)[O-])c2)o1 (stereo not given),-13.4%,-18.5%,x,9.8%,u,u
COC(c1ccccc1)c1nc2ccccc2[nH]c1=O (stereo not given),1.3%,-20.6%,-9.4%[2.33 µM],16.7%,10.1%,-5.8%
O=C(c1ccccc1NS(=O)(=O)c1ccccc1[N+](=O)[O-])N1CCOCC1,-10.4%,-16.1%,-10.1%[59 µM],38.3%,29.3%,-8.9%
CCOC(=O)c1c(NC(=O)c2cc(=O)c3cc(C)ccc3o2)sc2c1CCCC2,x,18.1%,-1.5%[59 µM],41.5%,-3.2%,-2.1%
Cc1ccc(C(=O)N/C(=C/c2ccc(Cl)cc2)C(=O)NCC2CCCO2)cc1 (stereo not given),3.6%,-10.9%,21.9%[59 µM],33.2%,6.2%,3.0%
CC1CCC/C(=C\Nc2ccccc2C(=O)O)C1=O (stereo not given),-3.6%,1.5%,44.7µM*,38.1%,u,-26.1%
Cc1ccccc1CNC(=O)C1CCCN(c2nnc(C)c3c(C)n(-c4ccccc4)nc23)C1 (stereo not given),-16.0%,10.6%,56.2µM*,14.4%,u,u
COc1ccc(Cc2nnc(NS(=O)(=O)c3ccccc3)s2)cc1,u,5.7%,-37.8%,2.6%,0.3%,-9.2%
CC(=O)c1ccc(NC(=O)COC(=O)c2ccccc2N=Nc2ccc(N(C)C)cc2)cc1,-0.5%,0.2%,12.6µM*,31.6µM*,5.01µM*,12.6µM*
O=C(CCCc1nc2ccccc2s1)NNC(=O)CCN1CCN(Cc2ccccc2)CC1,-20.0%,u,35.5µM*,11.6%,-21.7%,-10.3%
COc1ccccc1NC(=O)Nc1ccccc1Br,11.9µM*,u,-4.5%,-3.2%,-2.0%,-19.2%
CCOC(=O)N1CCC2(CC1)C(C#N)=C(N)Oc1n[nH]c(C)c12,-6.7%,20.5%,u,23.6%,14.1%,-19.0%
C[C@@H]1CN([C@H](C)CO)C(=O)CCCn2cc(nn2)CO[C@H]1CN(C)S(=O)(=O)c1ccccc1C#N,-15.2%,x,x,x,x,x
COc1ccc(-c2nc(S(=O)(=O)c3ccc(C)cc3)c(NCc3ccccc3)o2)cc1,x,-3.4%,11.2µM*,16.1%,-27.4%,u
COc1ccc2sc(N(CCCN(C)C)C(=O)c3ccc(S(=O)(=O)N4CCCc5ccccc54)cc3)nc2c1,-9.9%,u,39.8µM*,u,28.2µM*,20µM*
SMILES,PLK1 PBD block,VDR inhibitor,G9a inh,HP1b chromo inh,BAZ2B block,JMJD2A Tudor
CC(Sc1nnc(NC2CC2)s1)C(=O)Nc1ccc(N2CCOCC2)cc1 (stereo not given),-0.8%,8.0%,44.7µM*,16.1%,-18.6%,-1.4%
C#CCOC(=O)Nc1cccn(Cc2c(Cl)cccc2Cl)c1=O,-4.8%,-8.5%,-36.7%,5.8%,-35.7%,-17.5%
C/C=C(\C)C(=O)Nc1cccc(C2=NOC3(C2)C[C@@H](C(N)=O)N(C(=O)c2ccccc2C(=O)c2ccccc2)C3)c1 (stereo not given in full),-8.5%,1.4%,18.2%[12.7 µM],-2.7%,-30.4%,-31.2%
O=c1n(Cc2ccc(Cl)cc2)c2ccccc2c2nc(-c3ccccc3)nn12,x,-6.8%,-5.8%[59 µM],38.5%,-4.7%,-2.3%
O=C(Nc1ccc(Br)cc1)c1cccc(N2C(=O)C3C4CCC(C4)C3C2=O)c1 (stereo not given),u,-12.0%,20.9%[59 µM],-3.2%,8.3%,-8.5%[57.1 µM]
CCn1cnc2cc(NCc3ccc(Br)cc3)ccc21,-10.2%,1.7%,12.6µM*,u,44.7µM*,14.1µM*
O=C(c1ccc2c(c1)OCO2)n1nnc2ccccc21,x,x,44.7µM*,x,-16.9%,x
O=C1c2cccc3c([N+](=O)[O-])ccc(c23)C(=O)N1c1ccc(Cl)cn1,u,-5.8%,u,u,44.7µM*,u
Cc1ccc(-c2nc(SCCOc3ccccc3C)n3[nH]c(=O)cc3n2)cc1,x,13.0%,67.5%[59 µM],52.1%,8.2%,-24.7%
COc1cc(NC(=O)c2ccccc2F)c(OC)cc1NC(=O)CN1CCOCC1,1.6%,-4.0%,44.7µM*,19.0%,-34.3%,-19.9%
CN(c1ccccc1)S(=O)(=O)c1ccc(Cl)c(C(=O)Nc2ccc(-c3nc4ccccc4[nH]3)cc2)c1,8.4%,-3.7%,9.5%[59 µM],24.0%,-8.6%,-15.9%
Cc1ccc(CNC(=O)c2sc3nc4n(c(=O)c3c2C)CCCC4)cc1,x,1.6%,u,20.8%,50.1µM*,u
CC(C)NC(=O)CCSc1nc(-c2ccc3c(c2)OCO3)cc(C(F)(F)F)n1,x,2.0%,11.4%[59 µM],31.9%,-0.6%,5.8%
Cn1nc([N+](=O)[O-])nc1Oc1ccccc1N,-0.3%,2.1%,-13.0%,39.7%,4.4%,1.1%
CC(C)(C)NCCCCOc1ccccc1F,-12.0%,1.7%,-26.2%[12.7 µM],7.6%,-25.2%,-9.3%
Cc1cc(C)n(C(=O)c2cc([N+](=O)[O-])cc([N+](=O)[O-])c2)n1,-7.0%,-22.3%,70.8µM*,-25.3%,u,-36.2%
COc1ccc(NC(=O)CC(CC(=O)O)c2cc(OC)c(OC)c(OC)c2)cc1 (stereo not given),0.6%,5.2%,x,29.7%,4.9%,4.3%
Cc1ccc(S(=O)(=O)N2C[C@@H]3[C@H]4CC[C@H](C4)[C@@H]3[C@@H](C)[C@H]2c2ccn(Cc3ccccc3)c2)cc1,-9.4%,-2.5%,x,41.9%,x,-20.1%
CCOC(=O)/C=C1/SCC(=O)N1CC(=O)c1ccc[nH]1,-2.1%,11.8%,x,27.3%,x,-23.4%
